Laboratory results published in PubChem BioAssay (Tox21).
Where “and” joins values, the source holds several entries; their conditions need not be identical. Equal values may be shown once. Records with an inconclusive call do not appear. Some compounds were tested as several samples or in several runs, with calls that do not always agree. Calls of active or inactive are those of the source. Unless noted, calls come from the whole dose curve; as a rule, active = well fitted curve in the direction sought with a large enough effect in the repeat runs; inconclusive = weak or mixed curves; inactive = no such curve, though single readings can be large; an effect the other way counts as inactive or inconclusive.

Legend:
[1] = molecular target: Thyrotropin-releasing hormone receptor (Homo sapiens) (UniProt P34981); assay: qHTS assay to identify small molecule agonists of the thyrotropin-releasing hormone receptor (TRHR) signaling pathway (AID 1346891; calls by dose curve; note: series mostly up to about 58 µM)
Thyrotropin-releasing hormone receptor (Homo sapiens), sequence (P34981 whole entry, looked up): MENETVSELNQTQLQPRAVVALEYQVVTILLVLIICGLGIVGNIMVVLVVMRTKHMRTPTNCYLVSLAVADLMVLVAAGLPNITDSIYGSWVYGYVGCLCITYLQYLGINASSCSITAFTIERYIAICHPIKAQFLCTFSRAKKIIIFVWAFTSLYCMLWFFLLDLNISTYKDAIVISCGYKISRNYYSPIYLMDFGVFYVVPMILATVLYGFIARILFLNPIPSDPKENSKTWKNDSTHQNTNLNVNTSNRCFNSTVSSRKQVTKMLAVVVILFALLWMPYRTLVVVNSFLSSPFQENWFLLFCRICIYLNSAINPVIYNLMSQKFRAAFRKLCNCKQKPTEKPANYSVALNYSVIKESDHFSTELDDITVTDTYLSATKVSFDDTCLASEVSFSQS
How it was run: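 TRHR-expressing HEK293 cells were plated 18 h at 37 °C/5% CO2, loaded with calcium dye 2 h at 37 °C, then given compound in DMSO; fluorescence was read kinetically for 3 min at 1 s intervals.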

[2] = Human pregnane X receptor (PXR) small molecule agonists, qHTS cell viability counter screen (AID 1346977); note: nearly all actives have a fitted effect of over 50% in size; note: potency is the fitted concentration of half-maximal effect
How it was run: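 PXR-Luc HepG2 cells in medium with 5% charcoal-stripped FBS were pre-incubated 5hr, then exposed to compounds for 24hr at 37C. Viability was read in the same wells by CellTiter-Fluor fluorescence, reagent added after 23hr with a 1hr incubation.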

[3] = Caspase-3/7 induction in HepG2 cells by small molecules, qHTS assay (AID 1346978); note: nearly all actives have a fitted effect of over 15% in size
How it was run: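 Wild-type HepG2 cells (2,000/well) were settled 5 h at 37 C, 5% CO2, then exposed to compounds in DMSO for 17 h. Caspase-3/7 activity was read by luminescence 30 min after adding Caspase-Glo 3/7 reagent at room temperature.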

[4] = Caspase-3/7 induction in CHO-K1 cells by small molecules, qHTS cell viability counter screen (AID 1346979); note: nearly all actives have a fitted effect of over 35% in size; note: potency is the fitted concentration of half-maximal effect
How it was run: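 Wild-type CHO-K1 cells were seeded at 1,500 per well, rested 5hr at 37 C, then exposed to compounds in DMSO. After 16hr, CellTiter-Fluor reagent was added and fluorescence read 1hr later as the viability measure.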

[5] = Caspase-3/7 induction in CHO-K1 cells by small molecules, qHTS assay (AID 1346980); note: nearly all actives have a fitted effect of over 15% in size
How it was run: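 Wild-type cells were seeded at 1,500 per well and settled 5 hr at 37 C, 5% CO2, then exposed to DMSO-dissolved compounds for 17 hr. Caspase-Glo 3/7 reagent was added, and luminescence was read after 30min at room temperature.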

[6] = Caspase-3/7 induction in HepG2 cells by small molecules, qHTS cell viability counter screen (AID 1346981); note: nearly all actives have a fitted effect of over 30% in size; note: potency is the fitted concentration of half-maximal effect
How it was run: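 Wild-type HepG2 cells (2,000/well) were allowed to settle for 5 hr at 37 C, 5% CO2, then dosed with compounds in DMSO by pin transfer. After 16 hr at 37 C, CellTiter-Fluor was added and fluorescence read 1 hr later.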

[7] = molecular target: Nuclear receptor subfamily 1 group I member 2 (Homo sapiens) (UniProt O75469); assay: Human pregnane X receptor (PXR) small molecule agonists, qHTS assay (AID 1346982); note: nearly all actives have a fitted effect of over 35% in size; note: potency is the fitted concentration of half-maximal effect
Nuclear receptor subfamily 1 group I member 2 (Homo sapiens), sequence (O75469 whole entry, looked up): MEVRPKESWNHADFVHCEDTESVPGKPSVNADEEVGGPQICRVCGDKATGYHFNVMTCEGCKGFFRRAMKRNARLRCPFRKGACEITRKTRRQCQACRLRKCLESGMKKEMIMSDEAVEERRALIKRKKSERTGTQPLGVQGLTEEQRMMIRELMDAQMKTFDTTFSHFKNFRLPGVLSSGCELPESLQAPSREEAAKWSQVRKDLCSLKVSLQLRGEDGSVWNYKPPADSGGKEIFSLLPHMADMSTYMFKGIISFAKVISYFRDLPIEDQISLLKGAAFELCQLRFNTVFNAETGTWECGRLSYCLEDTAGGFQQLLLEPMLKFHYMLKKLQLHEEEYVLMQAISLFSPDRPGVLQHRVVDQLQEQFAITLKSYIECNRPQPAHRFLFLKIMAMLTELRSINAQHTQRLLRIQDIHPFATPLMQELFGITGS
How it was run: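 PXR-Luc HepG2 cells (CYP3A4 promoter-driven luciferase) were seeded in medium with 5% charcoal-stripped FBS, left 5 hr at 37 C, then exposed to compounds in DMSO for 24 hr. Luminescence was read after ONE-Glo addition.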

[8] = molecular target: Nuclear receptor subfamily 1 group I member 2 (Rattus norvegicus) (UniProt Q9R1A7); assay: Rat pregnane X receptor (rPXR) activation by small molecules, qHTS assay (AID 1346983); conditions: rPXR luciferase reporter cells, One-Glo luminescence, 24 h; max activation: stronger effect = higher value; note: nearly all actives have a fitted effect of over 20% in size
Nuclear receptor subfamily 1 group I member 2 (Rattus norvegicus), sequence (Q9R1A7 whole entry, looked up): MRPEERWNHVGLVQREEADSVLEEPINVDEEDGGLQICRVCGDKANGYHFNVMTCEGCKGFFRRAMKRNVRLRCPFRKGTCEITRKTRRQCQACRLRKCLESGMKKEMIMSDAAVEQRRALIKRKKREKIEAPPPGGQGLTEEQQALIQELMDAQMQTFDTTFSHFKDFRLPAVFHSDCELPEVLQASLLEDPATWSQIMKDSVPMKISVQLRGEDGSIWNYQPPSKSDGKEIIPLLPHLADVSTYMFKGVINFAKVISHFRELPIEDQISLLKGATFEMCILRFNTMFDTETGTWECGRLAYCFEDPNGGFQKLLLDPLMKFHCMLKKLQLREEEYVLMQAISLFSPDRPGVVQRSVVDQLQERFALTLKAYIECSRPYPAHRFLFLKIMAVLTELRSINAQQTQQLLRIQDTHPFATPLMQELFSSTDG
How it was run: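 Cell-based rPXR luciferase reporter assay, 2,000 cells per well, rested 5hr at 37 C before compound addition in DMSO, then 24 hr at 37 C. One-Glo reagent was added and luminescence read after 30 min at room temperature.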

[9] = molecular target: Nuclear receptor subfamily 1 group I member 2 (Homo sapiens) (UniProt O75469); assay: CYP3A4 induction through human pregnane X receptor (PXR) by small molecules, qHTS assay (AID 1346984); note: nearly all actives have a fitted effect of over 40% in size
How it was run: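 DPX-2 cells (HepG2 co-transfected with PXR and CYP3A4 promoter-luciferase) treated with compounds 24 h at 37C; luciferin-IPA CYP3A4 substrate 3uM final added for 3 h, then One-Glo; luminescence read. qHTS format.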

[10] = molecular target: Cytochrome P450 2D6 (Homo sapiens) (UniProt P10635); assay: Cytochrome P450 Family 2 Subfamily D Member 6 (CYP2D6) small molecule antagonists: luciferase reporter qHTS assay (AID 1671196); note: nearly all actives have a fitted effect of over 50% in size; note: potency is the fitted concentration of half-maximal effect
Cytochrome P450 2D6 (Homo sapiens), sequence (P10635 whole entry, looked up): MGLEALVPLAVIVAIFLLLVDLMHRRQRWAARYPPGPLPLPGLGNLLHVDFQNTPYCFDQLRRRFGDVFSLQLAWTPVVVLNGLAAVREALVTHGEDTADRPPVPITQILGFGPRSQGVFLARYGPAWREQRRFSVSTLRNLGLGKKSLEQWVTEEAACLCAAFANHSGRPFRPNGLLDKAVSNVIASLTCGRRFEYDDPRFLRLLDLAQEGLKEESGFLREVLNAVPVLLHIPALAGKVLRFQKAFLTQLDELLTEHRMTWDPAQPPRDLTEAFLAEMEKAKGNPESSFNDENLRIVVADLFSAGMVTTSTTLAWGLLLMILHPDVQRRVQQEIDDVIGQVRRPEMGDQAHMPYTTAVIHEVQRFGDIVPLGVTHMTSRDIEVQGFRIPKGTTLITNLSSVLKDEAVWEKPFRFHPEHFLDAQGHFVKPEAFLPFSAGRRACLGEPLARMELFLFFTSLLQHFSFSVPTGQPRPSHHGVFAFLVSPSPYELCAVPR
How it was run: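 CYP2D6 enzyme–substrate mix was held with compound for 10 min at room temperature, then NADPH regeneration solution was added and the reaction ran 1 h at room temperature. Luciferin product was detected by luminescence after 20 min with detection reagent.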

[11] = molecular target: Cytochrome P450 2C19 (Homo sapiens) (UniProt P33261); assay: Cytochrome P450 Family 2 Subfamily C Member 19 (CYP2C19) small molecule antagonists: luciferase reporter qHTS assay (AID 1671197); note: nearly all actives have a fitted effect of over 65% in size; note: potency is the fitted concentration of half-maximal effect
Cytochrome P450 2C19 (Homo sapiens), sequence (P33261 whole entry, looked up): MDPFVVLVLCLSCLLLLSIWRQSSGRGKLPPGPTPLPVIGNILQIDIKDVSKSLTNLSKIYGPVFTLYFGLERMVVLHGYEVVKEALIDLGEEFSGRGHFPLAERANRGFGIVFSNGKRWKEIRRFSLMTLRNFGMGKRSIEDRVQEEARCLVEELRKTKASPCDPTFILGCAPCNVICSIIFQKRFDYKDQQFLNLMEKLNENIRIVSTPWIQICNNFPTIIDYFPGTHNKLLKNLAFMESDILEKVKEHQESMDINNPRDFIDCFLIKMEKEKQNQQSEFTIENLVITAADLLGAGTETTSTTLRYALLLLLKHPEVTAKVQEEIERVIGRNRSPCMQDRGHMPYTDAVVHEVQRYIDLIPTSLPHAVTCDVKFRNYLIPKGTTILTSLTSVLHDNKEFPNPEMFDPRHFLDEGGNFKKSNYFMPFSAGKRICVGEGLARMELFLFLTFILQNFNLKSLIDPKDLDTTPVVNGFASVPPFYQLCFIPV
How it was run: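 P450-Glo CYP2C19 system: enzyme-substrate mix with compound 10 min at room temperature, then NADPH regeneration solution, 1 h at 37C. Proluciferin-to-luciferin conversion detected by luminescence after 20 min with detection reagent; ketoconazole as positive control.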

[12] = molecular target: Cytochrome P450 2C9 (Homo sapiens) (UniProt P11712); assay: Cytochrome P450 Family 2 Subfamily C Member 9 (CYP2C9) small molecule antagonists: luciferase reporter qHTS assay (AID 1671198); note: nearly all actives have a fitted effect of over 50% in size; note: potency is the fitted concentration of half-maximal effect
Cytochrome P450 2C9 (Homo sapiens), sequence (P11712 whole entry, looked up): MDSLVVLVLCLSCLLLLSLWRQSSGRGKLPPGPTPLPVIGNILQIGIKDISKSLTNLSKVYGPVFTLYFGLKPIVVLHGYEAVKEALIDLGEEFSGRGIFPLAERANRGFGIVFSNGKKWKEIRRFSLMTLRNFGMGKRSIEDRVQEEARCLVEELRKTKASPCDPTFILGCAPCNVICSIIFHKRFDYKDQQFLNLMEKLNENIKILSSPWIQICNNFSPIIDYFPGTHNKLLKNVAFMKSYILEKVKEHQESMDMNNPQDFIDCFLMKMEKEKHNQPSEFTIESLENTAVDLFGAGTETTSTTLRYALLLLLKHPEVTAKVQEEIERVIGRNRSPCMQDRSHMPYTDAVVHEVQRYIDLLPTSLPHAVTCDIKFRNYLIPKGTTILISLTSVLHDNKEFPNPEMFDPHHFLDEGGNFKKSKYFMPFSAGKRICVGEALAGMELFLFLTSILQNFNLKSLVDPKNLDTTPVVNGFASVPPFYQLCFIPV
How it was run: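 CYP2C9 activity was measured with a P450-Glo proluciferin substrate. Enzyme–substrate mix was held with compound for 10 min at room temperature, then NADPH regeneration solution was added for 1 h at 37C. Luciferin product was read as luminescence.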

[13] = molecular target: Cytochrome P450 1A2 (Homo sapiens) (UniProt P05177); assay: Cytochrome P450 Family 1 Subfamily A Member 2 (CYP1A2) small molecule antagonists: luciferase reporter qHTS assay (AID 1671199); note: nearly all actives have a fitted effect of over 50% in size; note: potency is the fitted concentration of half-maximal effect
Cytochrome P450 1A2 (Homo sapiens), sequence (P05177 whole entry, looked up): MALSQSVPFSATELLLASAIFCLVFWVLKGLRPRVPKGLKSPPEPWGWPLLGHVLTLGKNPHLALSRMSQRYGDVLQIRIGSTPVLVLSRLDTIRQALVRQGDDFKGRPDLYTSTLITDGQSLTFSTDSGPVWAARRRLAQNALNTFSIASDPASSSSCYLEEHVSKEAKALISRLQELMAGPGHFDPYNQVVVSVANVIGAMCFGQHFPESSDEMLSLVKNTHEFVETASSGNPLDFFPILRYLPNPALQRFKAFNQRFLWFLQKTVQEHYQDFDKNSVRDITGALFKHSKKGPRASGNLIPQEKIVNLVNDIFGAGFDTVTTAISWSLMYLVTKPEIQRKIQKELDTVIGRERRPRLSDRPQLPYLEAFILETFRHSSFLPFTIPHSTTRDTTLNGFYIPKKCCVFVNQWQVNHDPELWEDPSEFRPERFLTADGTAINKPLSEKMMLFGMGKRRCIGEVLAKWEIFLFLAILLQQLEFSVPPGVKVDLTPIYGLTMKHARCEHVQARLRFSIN
How it was run: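 Human CYP1A2 activity measured with a P450-Glo proluciferin substrate; compounds in DMSO preincubated 10 min at room temperature with enzyme-substrate mix, then NADPH regeneration system added for 1 h. Luciferin detection reagent, 20 min, luminescence read.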

[14] = molecular target: Voltage-gated inwardly rectifying potassium channel KCNH2 (Homo sapiens) (UniProt Q12809); assay: Human Ether-a-go-go-Related Gene (hERG) channel small molecule antagonists: fluorescence cell-based qHTS assay (AID 1671200)
Voltage-gated inwardly rectifying potassium channel KCNH2 (Homo sapiens), sequence (Q12809 whole entry, looked up): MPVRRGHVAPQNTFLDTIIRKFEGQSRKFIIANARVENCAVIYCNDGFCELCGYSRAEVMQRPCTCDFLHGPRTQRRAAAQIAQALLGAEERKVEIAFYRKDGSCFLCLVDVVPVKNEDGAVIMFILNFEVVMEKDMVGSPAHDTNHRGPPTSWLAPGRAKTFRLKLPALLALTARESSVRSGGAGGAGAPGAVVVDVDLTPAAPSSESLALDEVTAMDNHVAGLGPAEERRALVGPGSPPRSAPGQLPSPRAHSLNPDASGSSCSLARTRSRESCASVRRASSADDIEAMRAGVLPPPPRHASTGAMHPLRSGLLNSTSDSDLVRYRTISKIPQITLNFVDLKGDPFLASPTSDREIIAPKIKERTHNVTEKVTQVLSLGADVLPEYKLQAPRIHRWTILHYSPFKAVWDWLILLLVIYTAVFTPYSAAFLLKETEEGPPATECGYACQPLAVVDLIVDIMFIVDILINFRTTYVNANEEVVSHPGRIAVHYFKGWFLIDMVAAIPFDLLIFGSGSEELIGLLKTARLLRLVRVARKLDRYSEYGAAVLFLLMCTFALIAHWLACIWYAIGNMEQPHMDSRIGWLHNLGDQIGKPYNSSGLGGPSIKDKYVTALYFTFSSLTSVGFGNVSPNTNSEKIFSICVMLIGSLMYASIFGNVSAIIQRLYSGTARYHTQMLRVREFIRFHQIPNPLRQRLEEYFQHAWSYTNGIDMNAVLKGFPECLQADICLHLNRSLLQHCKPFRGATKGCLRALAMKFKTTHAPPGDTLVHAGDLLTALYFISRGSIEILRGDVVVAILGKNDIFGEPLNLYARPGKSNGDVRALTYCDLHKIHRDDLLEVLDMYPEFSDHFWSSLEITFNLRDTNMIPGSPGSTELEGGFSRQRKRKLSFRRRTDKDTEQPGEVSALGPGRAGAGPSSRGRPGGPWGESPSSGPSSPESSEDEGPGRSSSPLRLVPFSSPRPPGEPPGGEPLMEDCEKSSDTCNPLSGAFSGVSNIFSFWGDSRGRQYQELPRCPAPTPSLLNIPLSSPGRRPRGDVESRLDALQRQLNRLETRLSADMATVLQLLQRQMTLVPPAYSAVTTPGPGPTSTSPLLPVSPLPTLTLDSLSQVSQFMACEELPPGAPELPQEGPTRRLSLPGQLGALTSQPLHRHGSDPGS
How it was run: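 U2OS cells expressing the channel were plated at 1000 cells/well, incubated overnight at 37 C, then loaded with FluxOR II thallium-sensitive dye for 1 h at room temperature in the dark, with a further 10 min at room temperature before stimulation.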

[15] = molecular target: Cytochrome P450 3A4 (Homo sapiens) (UniProt P08684); assay: Cytochrome P450 Family 3 Subfamily A Member 4 (CYP3A4) small molecule antagonists: luciferase reporter qHTS assay (AID 1671201); note: nearly all actives have a fitted effect of over 50% in size; note: potency is the fitted concentration of half-maximal effect
Cytochrome P450 3A4 (Homo sapiens), sequence (P08684 whole entry, looked up): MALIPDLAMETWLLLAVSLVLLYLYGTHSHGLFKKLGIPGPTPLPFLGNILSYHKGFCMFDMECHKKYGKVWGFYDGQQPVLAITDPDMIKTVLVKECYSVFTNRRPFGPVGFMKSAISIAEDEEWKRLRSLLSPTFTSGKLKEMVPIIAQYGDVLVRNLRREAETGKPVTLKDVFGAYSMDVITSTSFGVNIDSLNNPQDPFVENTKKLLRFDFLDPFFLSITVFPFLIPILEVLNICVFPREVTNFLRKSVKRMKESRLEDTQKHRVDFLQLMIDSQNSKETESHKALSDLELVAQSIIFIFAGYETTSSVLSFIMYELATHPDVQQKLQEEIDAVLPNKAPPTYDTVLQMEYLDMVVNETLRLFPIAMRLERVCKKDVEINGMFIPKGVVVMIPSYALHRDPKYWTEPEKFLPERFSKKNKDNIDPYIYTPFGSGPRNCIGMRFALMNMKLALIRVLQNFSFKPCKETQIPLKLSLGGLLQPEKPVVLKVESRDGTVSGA
How it was run: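 P450-Glo CYP3A4 system with proluciferin substrate; compounds preincubated 10 min RT with enzyme-substrate mix, then NADPH regeneration added for 1 h RT. Detection reagent 20 min, luminescence read as relative luminescence units.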
% is set by controls: 0 for no effect and ±100 for the full control effect.

C[C@@H]1O[C@@H](OC[C@H]2O[C@@H](Oc3c(-c4ccc(O)c(O)c4)oc4cc(O)cc(O)c4c3=O)[C@H](O)[C@@H](O)[C@@H]2O)[C@H](O)[C@H](O)[C@H]1O
inactive: Potency [1] | Potency [2] | Potency [3] | Potency [4] | Potency [5] | Potency [6] | Potency [7] | max activation [8] -1.22% | outcome [9] | Potency [10] | Potency [11] | Potency [12] | Potency [13] | Potency [14]

OC1CCCC1
inactive: Potency [1] | Potency [2] | Potency [3] | Potency [4] | Potency [5] | Potency [6] | Potency [10] | Potency [11] | Potency [12] | Potency [13] | Potency [14] | Potency [15]
30.6 µM (active) and inactive: Potency [7]

CCCCC(CC)COC(=O)CCCCCCCC(=O)OCC(CC)CCCC (configuration not stated)
24.3 µM (active) and inactive: Potency [7]
5.64 µM (active) and inactive: Potency [15]
inactive: Potency [1] | Potency [2] | Potency [3] | Potency [5] | Potency [6] | Potency [14]
31.7 µM (active) and inactive: Potency [12]
43.3 µM (active) and inactive: Potency [4]
7.96 µM (active) and inactive: Potency [11]
71 µM (active) and inactive: Potency [10]
35.6 µM (active) and inactive: Potency [13]

O=[N+]([O-])C(CO)(CO)CO
758 nM (active) and inactive: Potency [2]
4.26 µM (active) and inactive: Potency [6]
1.7 µM (active) and inactive: Potency [4]
active: Potency [12] 79.6 µM
69.9 µM (active) and inactive: Potency [11]
inactive: Potency [1] | Potency [3] | Potency [5] | Potency [10] | Potency [13] | Potency [14] | Potency [15]
1.35 µM (active) and inactive: Potency [7]

O=S(=O)(O)c1cc(S(=O)(=O)O)c2c(N=Nc3ccccc3)c(O)ccc2c1
71.3 µM (active) and inactive: Potency [11]
active: Potency [2] 39.8 µM and 54.5 µM | Potency [4] 54.7 µM and 34.4 µM | Potency [6] 54.7 µM and 54.5 µM
inactive: Potency [1] | Potency [3] | Potency [5] | Potency [7] | Potency [10] | Potency [12] | Potency [13] | Potency [14] | Potency [15]

C=C(C)C(=O)OCCC[Si](OC)(OC)OC
60.4 µM (active) and inactive: Potency [7]
inactive: Potency [1] | Potency [2] | Potency [3] | Potency [4] | Potency [5] | Potency [6] | Potency [13] | Potency [14]
active: Potency [11] 22.2 µM | Potency [12] 15.7 µM | Potency [15] 3.14 µM and 63.3 µM
62.6 µM (active) and inactive: Potency [10]

CC(=O)Nc1ccc(C(=O)O)cc1
inactive: Potency [1] | Potency [2] | Potency [3] | Potency [4] | Potency [5] | Potency [6] | Potency [7] | max activation [8] -3.56% | outcome [9] | Potency [10] | Potency [11] | Potency [12] | Potency [13] | Potency [14]

CC(C)(N=C=O)c1cccc(C(C)(C)N=C=O)c1
inactive: Potency [1] | Potency [2] | Potency [3] | Potency [4] | Potency [5] | Potency [6] | Potency [12] | Potency [13] | Potency [14]
active: Potency [7] 10.8 µM and 61.1 µM | Potency [10] 35.3 µM | Potency [15] 2.81 µM and 7.96 µM
79.1 µM (active) and inactive: Potency [11]

C=C(C)C(=O)OCCCCCCCCCCCC
inactive: Potency [1] | Potency [3] | Potency [4] | Potency [5] | Potency [6] | Potency [7] | Potency [10] | Potency [11] | Potency [12] | Potency [13] | Potency [15]

O=C(Cl)c1c(Cl)c(Cl)c(C(=O)Cl)c(Cl)c1Cl
inactive: Potency [1] | Potency [3] | Potency [4] | Potency [5] | Potency [6] | Potency [7] | Potency [11] | Potency [12] | Potency [13] | Potency [14]
active: Potency [10] 89.4 µM

CCCCCCCCCC(=O)O
inactive: Potency [1] | Potency [2] | Potency [3] | Potency [4] | Potency [5] | Potency [6] | Potency [7] | Potency [10] | Potency [11] | Potency [13] | Potency [15]
active: Potency [12] 74.8 µM

Clc1ccc(Cl)c(Cl)c1Cl
active: Potency [11] 49.7 µM
inactive and 39.9 µM (active): Potency [13]
inactive: Potency [1] | Potency [3] | Potency [4] | Potency [5] | Potency [6] | Potency [7] | Potency [10] | Potency [12] | Potency [14]

CCCCOCCOCCOC(=O)CCCCC(=O)OCCOCCOCCCC
active: Potency [11] 22.5 µM and 22.4 µM | Potency [12] 11.3 µM and 17.8 µM
inactive: Potency [1] | Potency [2] | Potency [3] | Potency [4] | Potency [5] | Potency [6] | Potency [7] | Potency [13] | Potency [14]

O=C1O[C@H](CO)[C@@H](O)[C@H](O)[C@H]1O
inactive: Potency [1] | Potency [3] | Potency [4] | Potency [5] | Potency [6] | Potency [7] | max activation [8] 1.43% | outcome [9] | Potency [10] | Potency [11] | Potency [12] | Potency [13] | Potency [15]

CCOC(=O)/C=C\C(=O)OCC
inactive: Potency [1] | Potency [3] | Potency [4] | Potency [5] | Potency [6] | Potency [7] | Potency [10] | Potency [12] | Potency [13] | Potency [14] | Potency [15]
72.3 µM (active) and inactive: Potency [11]
